These results are taken from PubChem BioAssay (EPA / NIEHS).

A word on the AC50: it is the concentration at which the activity in the assay is half-maximal.

Activity calls are given as the source filed them. Rule for the calls: active = hit-call score of the fitted dose curve at least 0.9, where 1 is the maximum; inactive = score below 0.9.

The nature of the assay: CEETOX_H295R_MTT_cell_viability: Viability Assessment in the CeeTox HT-H295R MTT Assay (AID 2283718).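 For AC50: curve fitted both ways so AC50 may mark viability loss or gain.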 The method, then:
CEETOX_H295R is a cell-based, multiplexed-readout assay that uses H295R, a human adrenal gland cell line, with measurements taken at 48 hours after chemical dosing in a 96-well plate.CEETOX_H295R_MTT_cell_viability is one of 23 assay component(s) measured or calculated from the CEETOX_H295R assay. It is designed to make measurements of cell number, a form of viability reporter, as detected with […] signals by MTT cytotoxicity assay technology.The assay component endpoint CEETOX_H295R_MTT_cell_viability was analyzed with bidirectional fitting relation to DMSO as the negative control and baseline of activity. Using a type of viability reporter in the MTT cytotoxicity assay, gain or loss-of-signal activity can be used to monitor cellular processes to understand changes in proliferation. To generalize the intended target to other relatable targets, this assay endpoint is annotated to cell cycle, where the subfamily is proliferation.
Cell culture and media preparation procedures were conducted in accordance with OECD Test No. 456 guidelines, with minor modifications. H295R cells (ATCC CRL-2128) were expanded for 5 passages and frozen in batches in liquid nitrogen. Prior to the steroidogenesis assay, H295R cells were thawed and passed at least 4 times. The maximum passage was 10. Cells were maintained in a 1:1 mixture of DMEM/F12 supplemented with 5ml/L ITS+ Premix (BD Bioscience) and 12.5 ml/L Nu-Serum (BD Bioscience). After seeding cells into 96-well plates at 50-60% confluency, cells were allowed to adhere overnight. Prior to chemical testing, culture medium was replaced with 175 uL medium containing 10 uM forskolin to stimulate steroidogenesis for 48 hours. Following prestimulation, forskolin medium was replaced with medium containing test chemical solubilized in DMSO (ensuring a final concentration of 0.1% DMSO). Test chemicals were incubated for 48 hours, then the medium was removed and split into 2 vials containing approximately 75uL each, and stored at -80 C prior to hormone analysis. For steroid quantification, media samples were shipped to OpAns, LLC (Durham, NC) on dry ice, and samples were thawed to room temperature prior to liquid-liquid extraction. Steroid hormones were extracted from media samples using methyl tertbutyl ether (MTBE). An extra derivatization with dansyl chloride was included for estrogen (estrone and estradiol) detection only. Steroid hormones were separated by HPLC, eluted using a reverse phase C18 gradient with electrospray positive ionization, followed by quantification by tandem mass spectrometry (MS/MS). Data were acquired on a MassHunter Workstation Acquisition version B03.01 (Agilent Technologies, Inc.) and processed using MassHunter Quantitative Analysis for QQQ. Accuracy was determined for each hormone analyte from 3 standards to determine upper and lower limits of quantification (ULOQ and LLOQ, respectively) using a 7-point standard curve. Precision and accuracy of the extraction and quantification methods were calculated as the percent relative standard deviation (%RSD) of the spiked standards and percent spiked standard recovered, respectively. The goal was to achieve 100% accuracy (i.e., recover all spiked-in standard at quantification with minimal loss during run time) and good precision (i.e., have %RSD <15% to ensure reproducibility). Test medium was removed following chemical exposure, and cell viability was evaluated in the same wells by MTT. MTT procedures were as follows: after removal of test medium, 500 uL of 0.5 mg/ml of 3-[4,5-dimethylthiazol-2-y]2,5-diphenyltetrazoliumbromide solution was added to the cells. Following a 4-hour incubation at 37 C and 5% CO2 to allow formazan-crystal formation, the MTT solution was removed and blue formazan salt crystals were solubilized using 500uL anhydrous isopropanol with shaking for 20 minutes. Absorbance was read at 570 and 650nm using a Packard Fusion microplate reader. […]
In the case of `C[C@]12C=CC(=O)C=C1CC[C@H]1[C@@H]3C[C@@H](O)[C@](O)(C(=O)CO)[C@@]3(C)C[C@H](O)[C@@]12F`, the molecule was classed as inactive. Consider `CCCCC(CC)C(=O)OCCOCCOCCOC(=O)C(CC)CCCC` (stereo not given), for which the call was inactive. For `CCCCCCCCN(C)C`, the molecule was classed as inactive. `CC(C)c1nnc2ccc(-c3ocnc3-c3cc(F)ccc3F)cn12`: the outcome was inactive. Take `OCc1c[nH]c2ccccc12`: the call was inactive. On the same count and under the same terms, to `CC[C@H](C)C(=O)O[C@H]1C[C@H](O)C=C2C=C[C@H](C)[C@H](CC[C@@H](O)C[C@@H](O)CC(=O)O)[C@H]21` belongs “inactive”; to `CCN(CC)C(=S)SSC(=S)N(CC)CC`, “inactive”. Consider `CCn1nc(C)c2c1C(=O)NCC(c1ccc(O)cc1)=N2`, for which the molecule was called inactive. As to `C[C@@H](Oc1ccc(CNC(=O)c2cccnc2Oc2ccc3c(c2)OCO3)c(F)c1)C(=O)O`, the result was inactive. For `CCCOc1ccc(S(=O)(=O)N2CCN(CC)CC2)cc1-c1nc2c(CC)n(Cc3ccccn3)nc2c(=O)[nH]1`, the molecule was classed as inactive. Take `C=CCc1cc(S(=O)(=O)c2ccc(O)c(CC=C)c2)ccc1O`: the molecule was called inactive.

With `O=S(=O)(O)c1ccc(N=Nc2c(O)ccc3cc(S(=O)(=O)O)ccc23)cc1`, the outcome was inactive. Turning to `CCOc1ccc2[nH]cc(C(=O)NCc3ccccc3)c(=O)c2n1`, the molecule was called inactive. `CCCCCCCCCCCCCCO`: the molecule was called inactive.

Regarding `Cc1ncc([C@@H](CCCCCCc2ccc3c(n2)NCCC3)CC(=O)O)cn1`, the result was inactive. Turning to `COc1cc2c(c(OC)c1OC)-c1ccc(OC)c(=O)cc1[C@@H](NC(C)=O)CC2`, the half-maximal activity concentration (AC50) was 0.118 µM (active). For `c1ccc2c(c1)-c1cccc3c1c-2cc1ccccc13`, the result was inactive. As for `Nc1ccn([C@@H]2O[C@H](CO)[C@@H](O)[C@@H]2O)c(=O)n1`, the AC50 is 1.43 µM (active). As for `c1ccc2cc3ccccc3cc2c1`, the call was inactive. In the case of `Cc1nc(-c2ccccn2)ncc1C(=O)Nn1cc(C)c2cc(F)ccc21`, the AC50 was 75.8 µM (active).
